Experimental findings from PubChem BioAssay are described below.

Values without a mark were called inactive. For part of these data: Entries with a potency or affinity are not part of this list. Calls of active or inactive are those of the source. Unless noted, no rule for the calls is given here.

For orientation: inhibition means the change of the read-out against control, counted positive when it falls.

Experiment [1] can be described thus: antimalarial activity against Dd2 strain (AID 2302;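 active = growth inhibition above 50% at the single 2 µM test dose, taken to imply half-maximal potency below 2 µM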;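 also: 0% = DMSO untreated growth and 100% = chloroquine plus artemisinin killed control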). The settings on record: P. falciparum Dd2 in RBCs, LDH growth readout, 72 h; at 2 µM; active compounds read high.
A short description of experiment [2]: human hepatoma cell viability loss – ATP luminescence, cytotoxicity control for P. falciparum antimalarial project, primary screen (AID 2303;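 active = inhibition above 50%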;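 also: 0% = DMSO wells and 100% = digitonin-killed cells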). The settings on record: HepG2 viability, 24-48 h, at 10 µM, active compounds read high.
Experiment [3] has as its target L-lactate dehydrogenase (Plasmodium falciparum (isolate CDC / Honduras)) (UniProt Q27743). Nature of the experiment: PfLDH activity inhibition – cell lysate, 3D7 strain, counter-screen for P. falciparum growth inhibition project (AID 2304).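 Also: 0% = vehicle and 100% = reference inhibitor.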 The settings on record: P. falciparum 3D7 crude extract, LDH APAD/NBT absorbance; at 2 µM; active compounds read high. Background: A counterscreen serves to expose hits that act by an unwanted route or on another target.

Experiment [4] is described as follows: inhibition of 3D7 malaria parasite growth – strain 3D7 (AID 2306).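 Also: 0% = DMSO wells and 100% = chloroquine plus artemisinin control wells.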 The settings on record: P. falciparum 3D7 erythrocytic growth, LDH absorbance, 72 h; at 2 µM; active compounds read high.
The target in experiment [5] is Calcium-dependent protein kinase 1 (Plasmodium falciparum (isolate 3D7)) (UniProt P62344). Nature of the experiment: PfCDPK1 kinase inhibitors, biochemical, TCAMS library (AID 1159585; cut-off not given, nearly all actives have IC50 up to about 0.98 µM;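 also: inhibitors leave more ATP so luminescence rises with inhibition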). The settings on record: recombinant PfCDPK1, Kinase-Glo ATP depletion luminescence. A general note: Kinase-Glo reads ATP consumption through a luciferase reaction.
For experiment [6], the target named is Plasmodium falciparum protein kinase 6 (PK6, PF3D7_1337100) (UniProt Q8IDW1). Nature of the experiment: PfPK6 kinase inhibitors, biochemical, TCAMS library (AID 1159586). The settings on record: recombinant PfPK6, Kinase-Glo ATP depletion luminescence.
Experiment [7] deals with Protein kinase 7 (PK7), Plasmodium falciparum 3D7 (PF3D7_0213400) (UniProt Q7YTF7). Briefly: inhibition of Plasmodium PK7 catalytic activity – biochemical, TCAMS antimalarial set, Kinase-Glo luminescence (AID 1159587). The settings on record: recombinant PfPK7, Kinase-Glo ATP depletion luminescence.
Experiment [8] addresses Calcium-dependent protein kinase 4 (Plasmodium falciparum (isolate 3D7)) (UniProt Q8IBS5). Briefly: PfCDPK4 kinase inhibitors, biochemical, TCAMS library (AID 1159588; cut-off not given, nearly all actives have IC50 up to about 0.91 µM). The settings on record: recombinant PfCDPK4, Kinase-Glo ATP depletion luminescence.

Chain of Plasmodium falciparum protein kinase 6 (PK6, PF3D7_1337100) (Q8IDW1 1-305): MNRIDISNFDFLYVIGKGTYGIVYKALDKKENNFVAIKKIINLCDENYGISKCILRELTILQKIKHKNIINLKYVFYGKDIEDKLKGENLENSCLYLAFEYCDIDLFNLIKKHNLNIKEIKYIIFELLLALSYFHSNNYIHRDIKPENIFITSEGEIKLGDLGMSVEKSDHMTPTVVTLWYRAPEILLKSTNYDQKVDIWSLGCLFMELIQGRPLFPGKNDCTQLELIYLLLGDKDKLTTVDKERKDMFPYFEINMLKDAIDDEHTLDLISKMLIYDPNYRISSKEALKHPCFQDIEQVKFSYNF
Chain of L-lactate dehydrogenase (Plasmodium falciparum (isolate CDC / Honduras)) (Q27743 whole entry, looked up): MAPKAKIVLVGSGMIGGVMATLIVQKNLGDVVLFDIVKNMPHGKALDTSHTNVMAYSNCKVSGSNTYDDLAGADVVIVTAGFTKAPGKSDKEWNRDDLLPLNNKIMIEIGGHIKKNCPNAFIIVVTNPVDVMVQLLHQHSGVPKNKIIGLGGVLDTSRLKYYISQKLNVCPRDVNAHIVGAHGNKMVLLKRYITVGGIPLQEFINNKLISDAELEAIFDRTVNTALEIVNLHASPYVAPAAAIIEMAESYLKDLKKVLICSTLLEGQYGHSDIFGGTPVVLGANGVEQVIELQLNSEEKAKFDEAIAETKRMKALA
Chain of Protein kinase 7 (PK7), Plasmodium falciparum 3D7 (PF3D7_0213400) (Q7YTF7 1-343): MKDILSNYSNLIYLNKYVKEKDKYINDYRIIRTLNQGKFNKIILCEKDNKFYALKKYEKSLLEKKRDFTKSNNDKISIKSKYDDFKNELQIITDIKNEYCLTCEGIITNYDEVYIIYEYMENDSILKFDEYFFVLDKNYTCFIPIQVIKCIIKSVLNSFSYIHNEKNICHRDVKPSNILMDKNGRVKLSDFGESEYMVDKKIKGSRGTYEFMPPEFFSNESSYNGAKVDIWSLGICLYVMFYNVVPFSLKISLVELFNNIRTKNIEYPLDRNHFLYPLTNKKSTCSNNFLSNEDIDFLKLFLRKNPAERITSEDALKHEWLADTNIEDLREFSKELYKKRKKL
Chain of Calcium-dependent protein kinase 4 (Plasmodium falciparum (isolate 3D7)) (Q8IBS5 whole entry, looked up): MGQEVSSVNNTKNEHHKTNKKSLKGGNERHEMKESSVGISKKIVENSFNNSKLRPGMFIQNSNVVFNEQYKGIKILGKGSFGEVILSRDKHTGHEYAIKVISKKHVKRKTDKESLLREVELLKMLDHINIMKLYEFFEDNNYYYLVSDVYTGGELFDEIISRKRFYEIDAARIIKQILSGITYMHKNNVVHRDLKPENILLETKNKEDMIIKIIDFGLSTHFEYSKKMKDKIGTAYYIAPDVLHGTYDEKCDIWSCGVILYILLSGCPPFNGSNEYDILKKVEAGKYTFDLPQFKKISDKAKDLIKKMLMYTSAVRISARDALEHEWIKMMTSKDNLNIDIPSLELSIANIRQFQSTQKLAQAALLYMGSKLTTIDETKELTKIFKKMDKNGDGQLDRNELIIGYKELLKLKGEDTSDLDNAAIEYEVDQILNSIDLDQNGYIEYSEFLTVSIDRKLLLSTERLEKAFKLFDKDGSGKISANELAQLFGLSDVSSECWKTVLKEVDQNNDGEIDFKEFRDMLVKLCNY
Chain of Calcium-dependent protein kinase 1 (Plasmodium falciparum (isolate 3D7)) (P62344 whole entry, looked up): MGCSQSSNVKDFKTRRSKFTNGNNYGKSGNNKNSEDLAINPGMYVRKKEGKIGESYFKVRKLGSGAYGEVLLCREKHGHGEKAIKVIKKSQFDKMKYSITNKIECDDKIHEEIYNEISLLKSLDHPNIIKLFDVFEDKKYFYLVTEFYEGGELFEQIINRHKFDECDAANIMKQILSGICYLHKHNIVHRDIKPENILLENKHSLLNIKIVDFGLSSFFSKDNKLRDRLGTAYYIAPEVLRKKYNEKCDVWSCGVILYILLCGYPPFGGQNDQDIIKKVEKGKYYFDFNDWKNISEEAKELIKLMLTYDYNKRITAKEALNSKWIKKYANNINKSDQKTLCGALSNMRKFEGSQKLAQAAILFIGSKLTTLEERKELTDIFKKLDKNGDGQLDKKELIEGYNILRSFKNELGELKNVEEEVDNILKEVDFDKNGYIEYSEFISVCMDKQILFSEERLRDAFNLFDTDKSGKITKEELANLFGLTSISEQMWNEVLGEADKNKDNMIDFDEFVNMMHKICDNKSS

Regarding `CN(CCO)Cc1cccc(-c2ccc(NC(=O)c3cccc(C#N)c3)cc2)c1`, the growth inhibition in experiment [1] is 57% (active); in experiment [4], 97% (active). Also, the inhibition in experiment [2] is 23%; in experiment [3] it was 9%. The result in experiment [5], in experiment [6], in experiment [7] and in experiment [8] was inactive.

`COc1ccc2ncc(Cl)c(NCC3(O)CCC(NCc4ccc5c(n4)NC(=O)CS5)CC3)c2n1` (stereo not drawn): the growth inhibition in experiment [1] is 31%; in experiment [4] it was 96% (active). Besides, the inhibition was 39% in experiment [2] and -3% in experiment [3]. Besides, the result in experiment [5], in experiment [6], in experiment [7] and in experiment [8] was inactive.

For `CCCCCCNCCOc1ccc(-c2nc(-c3ccccc3)c(-c3ccccc3)[nH]2)cc1`, the growth inhibition in experiment [1] was 39%; in experiment [4], 98% (active). The inhibition in experiment [2] was 14%; in experiment [3], -4%. For the same compound, the result in experiment [5], in experiment [6], in experiment [7] and in experiment [8] was inactive.

In the case of `CN1CCN(c2ccnc3ccc(NC(=O)Nc4ccc(Cl)c(Cl)c4)cc23)CC1`, the growth inhibition is 17% in experiment [1] and 97% (active) in experiment [4]. In addition, the values for the inhibition in experiment [2] and in experiment [3] were 0% and -4%, respectively. Also, the outcome in experiment [5], in experiment [6], in experiment [7] and in experiment [8] was inactive.

For `CC[C@@]1(O)C(=O)OCc2c1cc1n(c2=O)Cc2c-1nc1cc3c(cc1c2CN1CCN(C)CC1)OCCO3`, the growth inhibition in experiment [1] was 97% (active); in experiment [4], 98% (active). Besides, the figures for the inhibition in experiment [2] and in experiment [3] were 79% (active) and 1%, respectively. The outcome in experiment [5], in experiment [6], in experiment [7] and in experiment [8] was inactive.

Take `O=S(=O)(NC1CCN(c2ccnc3ccccc23)C1)c1ccc(OC(F)(F)F)cc1` (stereo not drawn): the growth inhibition in experiment [1] is -1%; in experiment [4], 88% (active). Also, the inhibition is 34% in experiment [2] and 5% in experiment [3]. For the same compound, the result in experiment [5], in experiment [6], in experiment [7] and in experiment [8] was inactive.

On to `COc1ccccc1CCNc1nccc(N[C@@H](Cc2ccccc2)C(=O)NCc2cccs2)n1`, for which the figures for the growth inhibition in experiment [1] and in experiment [4] were 79% (active) and 90% (active), respectively. Further, the inhibition in experiment [2] is 34%; in experiment [3], 3%. The result in experiment [5], in experiment [6], in experiment [7] and in experiment [8] was inactive.

Regarding `CN1CCCC1CCNCc1cccc(-c2cnc(N3CCCC(C)(C)C3)nc2)c1` (stereo not drawn), the growth inhibition in experiment [1] is 95% (active); in experiment [4] it was 98% (active). The inhibition in experiment [2] was 99% (active); in experiment [3], 5%. The outcome in experiment [5], in experiment [6], in experiment [7] and in experiment [8] was inactive.

For `COc1cc(C(=O)NC2CCN(Cc3ccccc3)CC2)ccc1-c1nc2cc(Cl)c(C)cc2[nH]1`, the growth inhibition in experiment [1] was 97% (active); in experiment [4], 99% (active). Besides, the inhibition was -3% in experiment [2] and 0% in experiment [3]. Also, the outcome in experiment [5], in experiment [6], in experiment [7] and in experiment [8] was inactive.

In the case of `O=S(=O)(NCCN1CCCC1)c1ccc(-c2cccc(CNCc3ccc(F)cc3)c2)cc1`, the growth inhibition was 41% in experiment [1] and 100% (active) in experiment [4]. Also, the values for the inhibition in experiment [2] and in experiment [3] were 76% (active) and -2%, respectively. Also, the outcome in experiment [5], in experiment [6], in experiment [7] and in experiment [8] was inactive.

`Cc1ccc(C(C)C)cc1CON1C(N)=NC(N)=NC1(C)C`: the figures for the growth inhibition in experiment [1] and in experiment [4] were 92% (active) and 94% (active), respectively. In addition, the figures for the inhibition in experiment [2] and in experiment [3] were 66% (active) and -3%, respectively. For the same compound, the outcome in experiment [5], in experiment [6], in experiment [7] and in experiment [8] was inactive.

In the case of `Fc1ccc(C=NNc2nc3ccccc3[nH]2)cc1`, the results for the growth inhibition in experiment [1] and in experiment [4] were 58% (active) and 98% (active), respectively. Besides, the inhibition in experiment [2] was -7%; in experiment [3] it was -2%. Besides, the outcome in experiment [5], in experiment [6], in experiment [7] and in experiment [8] was inactive.

For `CCOC(=O)c1ccc(OCc2ccc(-c3ccccc3)cc2)cc1`, the growth inhibition in experiment [1] is -1%; in experiment [4], 96% (active). Moreover, the results for the inhibition in experiment [2] and in experiment [3] were 18% and 3%, respectively. The result in experiment [5], in experiment [6], in experiment [7] and in experiment [8] was inactive.

Take `O=C(Nc1cc(F)cc(-c2cccnc2)c1)c1ccc2c(=O)n(Cc3ccccc3)cnc2c1`: the growth inhibition in experiment [1] was 11%; in experiment [4] it was 98% (active). Moreover, the inhibition is 7% in experiment [2] and 2% in experiment [3]. The result in experiment [5], in experiment [6], in experiment [7] and in experiment [8] was inactive.

For `O=C(Nc1ccc([N+](=O)[O-])cc1Cl)c1cc(Br)cc(Cc2ccccc2)c1O`, the growth inhibition is 96% (active) in experiment [1] and 84% (active) in experiment [4]. Also, the values for the inhibition in experiment [2] and in experiment [3] were 75% (active) and -1%, respectively. For the same compound, the result in experiment [5], in experiment [6], in experiment [7] and in experiment [8] was inactive.

For the compound `Cc1cc(=O)[nH]c(/N=C(/N)NOCCCc2ccccc2)n1`, the growth inhibition in experiment [1] is 4%; in experiment [4], 100% (active). The values for the inhibition in experiment [2] and in experiment [3] were -4% and 3%, respectively. The outcome in experiment [5], in experiment [6], in experiment [7] and in experiment [8] was inactive.

For the compound `O=C(c1cc(-c2ccco2)[nH]n1)N1CCN(S(=O)(=O)c2ccc(Cl)cc2)CC1`, the growth inhibition in experiment [1] is 95% (active); in experiment [4], 96% (active). Further, the inhibition in experiment [2] was -5%; in experiment [3], 2%. Also, the result in experiment [5], in experiment [6], in experiment [7] and in experiment [8] was inactive.

As to `Cc1ccc(Nc2nc(NN=Cc3cc4c(cc3Br)OCO4)nc(Nc3ccc([N+](=O)[O-])cc3)n2)cc1C`, the growth inhibition is 89% (active) in experiment [1] and 100% (active) in experiment [4]. The inhibition in experiment [2] was 23%; in experiment [3], -2%. The outcome in experiment [5], in experiment [6], in experiment [7] and in experiment [8] was inactive.

Turning to `COc1cccc(C(=O)Nc2ccc(-c3nc4ccccc4[nH]3)cc2)c1`, the results for the growth inhibition in experiment [1] and in experiment [4] were 19% and 95% (active), respectively. Also, the inhibition in experiment [2] was 28%; in experiment [3], -3%. In addition, the result in experiment [5], in experiment [6], in experiment [7] and in experiment [8] was inactive.

Consider `CS(=O)(=O)CCNCc1ccc(-c2cc3c(Nc4ccc(OCc5cccc(F)c5)c(Cl)c4)ncnc3s2)[nH]1`, for which the growth inhibition in experiment [1] was 95% (active); in experiment [4], 99% (active). Further, the inhibition in experiment [2] was 5%; in experiment [3], 2%. In addition, the outcome in experiment [5], in experiment [6], in experiment [7] and in experiment [8] was inactive.

As for `COc1ccc2c(=O)ccn(CCN3CCC(NCc4ccc5c(n4)NC(=O)CS5)CC3)c2c1`, the figures for the growth inhibition in experiment [1] and in experiment [4] were 99% (active) and 98% (active), respectively. For the same compound, the inhibition in experiment [2] is 7%; in experiment [3] it was 1%. The result in experiment [5], in experiment [6], in experiment [7] and in experiment [8] was inactive.
